In PubChem BioAssay (NCI):
About 83,000 compounds went through this panel and 20% of them were active in at least one assay; those are over-represented in the sample as a whole.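 The test compound was applied at a single concentration to cells in 96-well plates for 48 hours, and percent growth was recorded.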 Active and inactive are the calls of the source. How the source made its calls: active means growth percent below 10; inactive means the rest.

How the values were obtained:
Experiment in all cases: NCI-60 one-dose screen, 48 h (100 = growth as untreated, 0 = no growth, -100 = all killed)
RPMI-8226 leukemia = conditions: 10 µM unless noted
OVCAR-8 ovarian = conditions: 10 µM unless noted
OVCAR-5 ovarian = conditions: 10 µM unless noted
SK-OV-3 ovarian = conditions: 10 µM unless noted
OVCAR-3 ovarian = conditions: 10 µM unless noted
HS 578T breast = conditions: 10 µM unless noted
NCI/ADR-RES ovarian = conditions: 10 µM unless noted
T-47D breast = conditions: 10 µM unless noted
BT-549 breast = conditions: 10 µM unless noted
MDA-MB-435 melanoma = conditions: 10 µM unless noted
SW-620 colon = conditions: 10 µM unless noted
MCF7 breast = conditions: 10 µM
HCT-116 colon = conditions: 10 µM unless noted
HCC-2998 colon = conditions: 10 µM unless noted
KM12 colon = conditions: 10 µM unless noted
OVCAR-4 ovarian = conditions: 10 µM unless noted
IGROV1 ovarian = conditions: 10 µM unless noted

Measured: growth

COC(=O)c1cc2c(n1Cc1ccccc1)-c1oncc1CCC2
active: MDA-MB-435 melanoma -13%
inactive: RPMI-8226 leukemia 49.8% | OVCAR-8 ovarian 76.7% | OVCAR-5 ovarian 87.8% | SK-OV-3 ovarian 93.7% | OVCAR-3 ovarian 65.2% | HS 578T breast 78.2% | NCI/ADR-RES ovarian 40.3% | T-47D breast 74.9% | BT-549 breast 79.6% | SW-620 colon 34.7% | MCF7 breast 40.8% | HCT-116 colon 57.4% | HCC-2998 colon 76.2% | KM12 colon 63%

COc1ccc2sc3c(NCCCN)nc4ccccc4c3c(=O)c2c1
inactive: OVCAR-5 ovarian 82.8% | OVCAR-4 ovarian 34.5% | IGROV1 ovarian 58.6% | HS 578T breast 70.9% | NCI/ADR-RES ovarian 68.3% | BT-549 breast 82.1%
active: RPMI-8226 leukemia -6.79% | OVCAR-8 ovarian 0.199% | OVCAR-3 ovarian -22.4% | MDA-MB-435 melanoma -79% | SW-620 colon -75% | MCF7 breast -74.2% | HCT-116 colon -84.1% | HCC-2998 colon -67.1% | KM12 colon -54.6%

CCOc1ccc(-c2nonc2NC(=O)c2cccc(C)c2)cc1OCC
active: RPMI-8226 leukemia 9.09%
inactive: OVCAR-8 ovarian 79.5% | OVCAR-5 ovarian 89.4% | SK-OV-3 ovarian 96.2% | IGROV1 ovarian 68.3% | OVCAR-3 ovarian 68.1% | HS 578T breast 85.4% | NCI/ADR-RES ovarian 67.5% | T-47D breast 84.3% | BT-549 breast 66.8% | MDA-MB-435 melanoma 51.7% | SW-620 colon 61.8% | MCF7 breast 60.3% | HCT-116 colon 47.2% | HCC-2998 colon 81.8% | KM12 colon 62.6%

CCN1CCN(c2cc(C)c3cc(NC(=O)c4ccc(OC)c(OC)c4)ccc3n2)CC1
active: MDA-MB-435 melanoma -42%
inactive: RPMI-8226 leukemia 16.7% | OVCAR-8 ovarian 58.9% | OVCAR-5 ovarian 88.7% | SK-OV-3 ovarian 39.8% | IGROV1 ovarian 36.6% | OVCAR-3 ovarian 12.5% | HS 578T breast 32.6% | NCI/ADR-RES ovarian 28.1% | T-47D breast 58.4% | BT-549 breast 42.3% | SW-620 colon 16.7% | MCF7 breast 17.9% | HCC-2998 colon 81.9% | KM12 colon 26.2%

Nc1nc(-c2cnccn2)nn1-c1nc2ccccc2s1
inactive: RPMI-8226 leukemia 82% | OVCAR-8 ovarian 99.9% | OVCAR-5 ovarian 104% | OVCAR-4 ovarian 97.7% | IGROV1 ovarian 100% | OVCAR-3 ovarian 108% | HS 578T breast 99.3% | NCI/ADR-RES ovarian 101% | BT-549 breast 104% | MDA-MB-435 melanoma 103% | SW-620 colon 105% | MCF7 breast 83.8% | HCT-116 colon 93% | HCC-2998 colon 101% | KM12 colon 101%

COc1cccc(-c2nn(C)c3sc(C(=O)NCCN4CCN(c5ccccc5F)CC4)cc23)c1
inactive: OVCAR-8 ovarian 88% | OVCAR-5 ovarian 88.4% | SK-OV-3 ovarian 88.7% | IGROV1 ovarian 65.2% | OVCAR-3 ovarian 64.9% | HS 578T breast 63% | NCI/ADR-RES ovarian 84.9% | T-47D breast 57.4% | BT-549 breast 90.8% | SW-620 colon 74.6% | MCF7 breast 15.1% | HCT-116 colon 33.5% | KM12 colon 54.2%
active: RPMI-8226 leukemia -18.3% | MDA-MB-435 melanoma -55.7% | HCC-2998 colon -41.1%

O=C(Nc1ccsc1C(=O)NC1CCCCC1)c1ccc(F)cc1
inactive: RPMI-8226 leukemia 70% | OVCAR-8 ovarian 102% | OVCAR-5 ovarian 98.3% | SK-OV-3 ovarian 101% | IGROV1 ovarian 90.7% | OVCAR-3 ovarian 111% | HS 578T breast 105% | NCI/ADR-RES ovarian 96.5% | T-47D breast 102% | BT-549 breast 113% | MDA-MB-435 melanoma 110% | SW-620 colon 92.5% | MCF7 breast 90.6% | HCT-116 colon 76% | HCC-2998 colon 97% | KM12 colon 107%

COc1ccc(-c2nnc(COc3ccc(C(=O)/C=C/c4ccco4)cc3)o2)cc1
active: HCT-116 colon -10.2%
inactive: OVCAR-8 ovarian 73.9% | OVCAR-5 ovarian 97.7% | OVCAR-4 ovarian 67.9% | SK-OV-3 ovarian 92.8% | IGROV1 ovarian 87.6% | OVCAR-3 ovarian 64.1% | HS 578T breast 92.6% | NCI/ADR-RES ovarian 89.2% | T-47D breast 80.6% | BT-549 breast 79.2% | SW-620 colon 31% | MCF7 breast 19.6% | HCC-2998 colon 98.2% | KM12 colon 18.2%

NS(=O)(=O)c1ccc(CCN=C=S)cc1
inactive: OVCAR-8 ovarian 30.1% | OVCAR-5 ovarian 85.5% | OVCAR-4 ovarian 42.8% | SK-OV-3 ovarian 122% | IGROV1 ovarian 25.6% | HS 578T breast 39.7% | NCI/ADR-RES ovarian 83.6% | BT-549 breast 63.8% | MDA-MB-435 melanoma 27.9% | HCC-2998 colon 81.1%
active: OVCAR-3 ovarian -18.6% | SW-620 colon -22.9% | MCF7 breast 2.99% | HCT-116 colon 0.727% | KM12 colon 8.37%

CN1C(=O)N(C)C2(c3ccccc3)n3c(s/c(=C\c4ccccc4)c3=O)=NNC12c1ccccc1 (centres undefined)
inactive: OVCAR-8 ovarian 96.8% | OVCAR-5 ovarian 99.9% | OVCAR-4 ovarian 100% | IGROV1 ovarian 97.9% | OVCAR-3 ovarian 103% | HS 578T breast 102% | NCI/ADR-RES ovarian 88.3% | T-47D breast 81.9% | BT-549 breast 105% | MDA-MB-435 melanoma 98.1% | SW-620 colon 88.6% | MCF7 breast 85.6% | HCT-116 colon 88.3% | HCC-2998 colon 110% | KM12 colon 88.2%

Clc1ccc(-c2nnc(COc3ccc(C4=NNC(c5ccco5)C4)cc3)o2)cc1 (centres undefined)
inactive: OVCAR-8 ovarian 96.6% | OVCAR-5 ovarian 95% | OVCAR-4 ovarian 77% | SK-OV-3 ovarian 98.2% | IGROV1 ovarian 85.4% | OVCAR-3 ovarian 91.3% | HS 578T breast 95.7% | NCI/ADR-RES ovarian 72.6% | T-47D breast 25.7% | BT-549 breast 81.6% | MDA-MB-435 melanoma 93.1% | SW-620 colon 94.5% | MCF7 breast 17.3% | HCT-116 colon 86.1% | HCC-2998 colon 82.3% | KM12 colon 70.9%

S=C1CCCC(=S)N1
inactive: OVCAR-8 ovarian 105% | OVCAR-5 ovarian 100% | OVCAR-4 ovarian 104% | SK-OV-3 ovarian 91.6% | IGROV1 ovarian 107% | OVCAR-3 ovarian 112% | HS 578T breast 99.8% | NCI/ADR-RES ovarian 99.5% | BT-549 breast 102% | MDA-MB-435 melanoma 106% | SW-620 colon 105% | MCF7 breast 105% | HCT-116 colon 102% | HCC-2998 colon 111% | KM12 colon 105%

CCOC(=O)c1cc2c(n1Cc1ccccc1OC)-c1oncc1CCC2
inactive: RPMI-8226 leukemia 14.9% | OVCAR-8 ovarian 35.4% | OVCAR-5 ovarian 69.5% | SK-OV-3 ovarian 24.2% | HS 578T breast 10.9% | NCI/ADR-RES ovarian 15% | BT-549 breast 54.9% | SW-620 colon 23.8% | MCF7 breast 14% | HCT-116 colon 29.5% | HCC-2998 colon 53.6% | KM12 colon 41.9%
active: OVCAR-3 ovarian 8.96% | MDA-MB-435 melanoma -1.95%

O=C(CN1C=NC2C(N3CCOCC3)=NC=NC21)c1cccc2ccccc12 (centres undefined)
inactive: OVCAR-8 ovarian 97% | OVCAR-5 ovarian 92% | OVCAR-4 ovarian 97.1% | IGROV1 ovarian 90.8% | OVCAR-3 ovarian 101% | HS 578T breast 102% | NCI/ADR-RES ovarian 104% | T-47D breast 90.7% | BT-549 breast 109% | SW-620 colon 96% | MCF7 breast 89.3% | HCT-116 colon 102% | HCC-2998 colon 120% | KM12 colon 102%

CCOC(=O)c1sc(-c2ccc(OS(=O)(=O)c3ccc(Br)s3)c(C=O)c2)nc1C
inactive: OVCAR-5 ovarian 61.2% | SK-OV-3 ovarian 97.2% | HS 578T breast 27.6% | T-47D breast 30.8% | HCC-2998 colon 82.5%
active: OVCAR-8 ovarian 3.64% | OVCAR-4 ovarian 7.2% | IGROV1 ovarian 3.38% | OVCAR-3 ovarian -1.81% | NCI/ADR-RES ovarian -8.08% | BT-549 breast 9.16% | MDA-MB-435 melanoma -12.1% | SW-620 colon 7.65% | MCF7 breast 0.976% | HCT-116 colon 2.52% | KM12 colon 6.21%

CC(=S)NC(=O)C(=O)/C=C1/NC(=O)C(=O)S1
inactive: OVCAR-8 ovarian 106% | OVCAR-5 ovarian 107% | OVCAR-4 ovarian 106% | SK-OV-3 ovarian 122% | IGROV1 ovarian 109% | OVCAR-3 ovarian 122% | HS 578T breast 107% | NCI/ADR-RES ovarian 103% | T-47D breast 107% | BT-549 breast 106% | MDA-MB-435 melanoma 106% | SW-620 colon 106% | MCF7 breast 104% | HCT-116 colon 114% | HCC-2998 colon 108% | KM12 colon 107%

COC(=O)[C@@H]1CCCN1C(=O)[C@H]1CCCN1C(=O)[C@@H](Cc1c[nH]c2ccccc12)NC(=S)Nc1cc(C(F)(F)F)cc(C(F)(F)F)c1
inactive: OVCAR-8 ovarian 61.3% | OVCAR-5 ovarian 60.1% | OVCAR-4 ovarian 47.2% | SK-OV-3 ovarian 69.6% | IGROV1 ovarian 29.2% | OVCAR-3 ovarian 47% | HS 578T breast 11.6% | NCI/ADR-RES ovarian 67.1% | T-47D breast 37.3% | BT-549 breast 78.9% | MDA-MB-435 melanoma 31.9% | SW-620 colon 63.1% | MCF7 breast 25.3% | HCT-116 colon 36.9% | HCC-2998 colon 20.8% | KM12 colon 40.1%

COc1ccc(C(=O)Nc2ccc3nc(N4CCCCC4)cc(C)c3c2)cc1OC
inactive: RPMI-8226 leukemia 61.8% | OVCAR-8 ovarian 94.1% | OVCAR-5 ovarian 89.1% | SK-OV-3 ovarian 114% | OVCAR-3 ovarian 59.1% | HS 578T breast 77.9% | NCI/ADR-RES ovarian 98.3% | T-47D breast 94.8% | BT-549 breast 90.6% | MDA-MB-435 melanoma 88.2% | SW-620 colon 23.7% | MCF7 breast 80.2% | HCT-116 colon 64.2% | HCC-2998 colon 66.5% | KM12 colon 23.7%

CN=c1ccc2nc3ccc(N)cc3sc-2c1
inactive: OVCAR-5 ovarian 24.6% | SK-OV-3 ovarian 30.1% | IGROV1 ovarian 22.3% | OVCAR-3 ovarian 10.8% | HS 578T breast 59% | T-47D breast 20.1% | BT-549 breast 52.4% | SW-620 colon 10.8% | HCC-2998 colon 49.8% | KM12 colon 27.9%
active: OVCAR-8 ovarian 2.77% | OVCAR-4 ovarian -11.2% | NCI/ADR-RES ovarian 5.34% | HCT-116 colon 6.01%

CCCSC1=NC2C(N(CC)C(=O)N2CC)N1/N=C/C=C/c1ccccc1[N+](=O)[O-] (centres undefined)
active: OVCAR-3 ovarian -15.8% | MDA-MB-435 melanoma -30.1% | HCT-116 colon 7.28%
inactive: OVCAR-8 ovarian 33.7% | OVCAR-5 ovarian 48% | OVCAR-4 ovarian 39.9% | IGROV1 ovarian 29.9% | HS 578T breast 18.5% | NCI/ADR-RES ovarian 13.4% | T-47D breast 64.1% | BT-549 breast 30.7% | SW-620 colon 37.3% | MCF7 breast 21.8% | HCC-2998 colon 15% | KM12 colon 14.9%
